Where “and” joins values, the source holds several entries; their conditions need not be identical. Equal entries are not always repeated. Inconclusive results are not listed. The source holds several records for some structures; these can differ, active in one and inactive in another. Calls of active or inactive are those of the source. Unless noted, calls follow the shape of the dose curve; as a rule, active = well fitted curve in the direction sought with a large enough effect; inconclusive = small, poorly fitted or top-dose-only effect, or another doubt; inactive = no such curve, though single readings can be large; an effect the other way counts as inactive or inconclusive.

Test [1] deals with Zika virus NS2B-NS3 protease. Put plainly: Primary screen GU AMC qHTS for Zika virus inhibitors (AID 1347154). Also: nearly all actives have a fitted effect of over 70% in size. Summed up: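 Unlinked Zika NS2B hydrophilic domain/NS3 protease domain noncovalent complex (25 nM final) in 10 mM Tris-HCl pH 8.0, 0.01% Tween 20, with AMC peptide substrate. Fluorescence (ex 340, em 450 nm) change over 15 min, room temperature; percent inhibition fitted to 4-parameter Hill equation.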
On the technique in general: In qHTS, concentration-response curves come from the screen itself.

Test [2] can be described thus: Confirmatory qHTS for small molecule stabilizers of the endoplasmic reticulum resident proteome: Secreted ER Calcium Modulated Protein (SERCaMP) assay (AID 1508628). Also: nearly all actives have a fitted effect of over 40% in size. Also: potency is read from the fitted curve at half-maximal effect. Summed up:
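SH-SY5Y cells stably expressing GLuc-SERCaMP, treated 16 h with compound (primary 1.53, 7.67, 38.3 uM; confirmation 11 concentrations, up to 76.6 uM), then 100 nM thapsigargin for 4 h. Secreted Gaussia luciferase in medium read by coelenterazine luminescence.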

A short description of test [3]: Counterscreen qHTS for small molecule stabilizers of the endoplasmic reticulum resident proteome: GLuc-NoTag assay (AID 1508627). Also: potency is read from the fitted curve at half-maximal effect. In a few lines: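 SH-SY5Y cells stably expressing constitutively secreted GLuc (no SERCaMP tag) were pre-incubated 5 h, treated with compound for 19 h, then 100 nM thapsigargin for 4 h at 37C; medium GLuc read by coelenterazine luminescence.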
(A counterscreen serves to expose hits that act by an unwanted route or on another target.)

The target of test [4] is Glucocorticoid receptor (Homo sapiens) (UniProt P04150). The experiment in a line: GR-GFP Redistribution (AID 450;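 active = compounds whose dose series gives a full or clear partial fitted curve of increased nuclear translocation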; also: potency is read from the fitted curve at half-maximal effect). Conditions: U2OS GR-GFP nuclear translocation, laser cytometry, 2 h.
Glucocorticoid receptor (Homo sapiens), sequence (P04150 whole entry, looked up): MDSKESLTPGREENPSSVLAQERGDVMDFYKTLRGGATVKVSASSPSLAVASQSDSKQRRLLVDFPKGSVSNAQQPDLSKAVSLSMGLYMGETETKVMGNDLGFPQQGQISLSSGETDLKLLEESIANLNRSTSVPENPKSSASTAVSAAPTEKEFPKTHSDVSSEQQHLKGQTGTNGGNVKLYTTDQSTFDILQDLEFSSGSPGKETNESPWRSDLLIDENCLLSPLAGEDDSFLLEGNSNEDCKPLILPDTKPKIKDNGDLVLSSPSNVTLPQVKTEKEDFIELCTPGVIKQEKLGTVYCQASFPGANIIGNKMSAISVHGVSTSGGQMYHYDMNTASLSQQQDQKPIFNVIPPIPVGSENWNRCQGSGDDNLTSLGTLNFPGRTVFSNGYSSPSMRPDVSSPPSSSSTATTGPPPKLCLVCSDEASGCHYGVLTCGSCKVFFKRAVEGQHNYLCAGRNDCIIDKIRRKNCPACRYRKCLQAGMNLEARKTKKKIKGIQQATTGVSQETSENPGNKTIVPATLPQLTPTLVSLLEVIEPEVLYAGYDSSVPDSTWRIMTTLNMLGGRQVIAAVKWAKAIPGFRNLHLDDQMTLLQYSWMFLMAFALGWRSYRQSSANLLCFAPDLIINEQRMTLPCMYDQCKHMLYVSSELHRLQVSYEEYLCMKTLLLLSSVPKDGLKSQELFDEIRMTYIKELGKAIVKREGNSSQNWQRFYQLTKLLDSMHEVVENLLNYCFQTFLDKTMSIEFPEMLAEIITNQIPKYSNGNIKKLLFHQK
The target is the same in test [5]. Put plainly: GR-EFC Redistribution (AID 451; calls by dose curve; also: potency is read from the fitted curve at half-maximal effect). Conditions: CHO-K1 GR-EFC translocation, beta-gal luminescence, 2 h. In a few lines:
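CHO-K1 cells stably expressing nuclear-localized β-gal enzyme acceptor and GR fused C-terminally to the enzyme donor fragment; ligand-driven nuclear translocation restores β-gal by complementation. Compounds titrated up to 46 uM final, 2 h at 37 °C; luminescence read.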

The target of test [6] is Mitogen-activated protein kinase 10 (Mus musculus) (UniProt Q61831). The experiment in a line: JNK3 AlphaScreen Assay (AID 530; active = well fitted curve in either direction with a large enough effect, not every such curve was filed as active;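 also: kinase came from lysate of stimulated human HepG2 cells; signal reports phosphorylation of biotinylated GST-cJun 1-79 at Ser73 with 10 µM ATP; series mostly up to about 57 µM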). Summed up:
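Inhibitors reduce antibody binding to phosphorylated biotin-cJun, lowering AlphaScreen luminescence. Lysates from HepG2 cells pre-activated by IL-1beta plus TNF-alpha supplied JNK3; compounds were titrated.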
For orientation: Bead proximity is the source of the signal in Alpha formats.

The target of test [7] is Cytochrome P450 2D6 (Homo sapiens) (UniProt P10635). The experiment in a line: qHTS Assay for Inhibitors and Substrates of Cytochrome P450 2D6 (AID 891). Also: potency is read from the fitted curve at half-maximal effect; nearly all actives have a fitted effect of over 60% in size. Summed up: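 Human CYP2D6 (5 nM) with 30 uM Luciferin-ME EGE (at Km) in 100 mM KPO4, compound preincubated 10 min, then NADPH regeneration system for 60 min at room temperature. Luciferin read by luminescence; normalized to 1.43 uM quinidine.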
Cytochrome P450 2D6 (Homo sapiens), sequence (P10635 whole entry, looked up): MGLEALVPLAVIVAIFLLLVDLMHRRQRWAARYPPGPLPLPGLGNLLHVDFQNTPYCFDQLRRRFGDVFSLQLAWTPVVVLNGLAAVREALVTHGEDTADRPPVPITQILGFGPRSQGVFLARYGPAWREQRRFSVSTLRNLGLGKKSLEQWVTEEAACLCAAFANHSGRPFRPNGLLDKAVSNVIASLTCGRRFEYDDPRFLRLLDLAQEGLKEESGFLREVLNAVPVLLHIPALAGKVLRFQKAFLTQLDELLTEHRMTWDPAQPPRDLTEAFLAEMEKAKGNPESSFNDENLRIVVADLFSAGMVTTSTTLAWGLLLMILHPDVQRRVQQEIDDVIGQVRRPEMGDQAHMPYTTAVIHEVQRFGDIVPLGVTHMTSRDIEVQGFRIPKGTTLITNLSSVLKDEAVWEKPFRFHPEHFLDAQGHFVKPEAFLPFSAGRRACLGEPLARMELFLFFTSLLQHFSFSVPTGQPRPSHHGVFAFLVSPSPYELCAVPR

The target of test [8] is Cytochrome P450 2C19 (Homo sapiens) (UniProt P33261). The experiment in a line: qHTS Assay for Inhibitors and Substrates of Cytochrome P450 2C19 (AID 899). Also: potency is read from the fitted curve at half-maximal effect; nearly all actives have a fitted effect of over 60% in size. In a few lines:
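In 50mM KPO4, the reaction held 5nM enzyme and KM-level (10uM) Luciferin-H EGE; it ran 60 min at 37C after NADPH regeneration and a 10 min compound preincubation. Luminescence values were scaled to 57uM ketoconazole as complete inhibition.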

In test [9] the target is Ubiquitin carboxyl-terminal hydrolase 1 (Homo sapiens) (UniProt O94782). Put plainly: Inhibitors of USP1/UAF1: Pilot qHTS (AID 504865).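 Also: rhodamine fluorescence freed from ubiquitin-rhodamine substrate followed over time; top concentration of the series differs between compounds; nearly all actives have a fitted effect of over 35% in size.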 Summed up:
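In 50mM HEPES pH 7.8 containing 0.5mM EDTA, 1mM TCEP, 0.1 mg/ml BSA and 0.01% Tween-20, 1nM USP1/UAF1 is exposed to compound for 15 min, then Ub-Rho (150nM final) is added and fluorescence is read over time.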

Test [10] deals with DNA dC->dU-editing enzyme APOBEC-3G (Homo sapiens) (UniProt Q9HC16). Put plainly: qHTS for inhibitors of Vif-A3G interactions: Validation (AID 588379). In a few lines: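 HeLa cells stably expressing Vif and A3G-eYFP, 700 cells/well, incubated overnight at 37 deg C, then exposed to compound overnight at 37 deg C. Inhibition of Vif-mediated degradation read as increased yellow fluorescence (Ex 488/Em 500-530) by laser-scanning cytometry.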
DNA dC->dU-editing enzyme APOBEC-3G (Homo sapiens), sequence (Q9HC16 whole entry, looked up): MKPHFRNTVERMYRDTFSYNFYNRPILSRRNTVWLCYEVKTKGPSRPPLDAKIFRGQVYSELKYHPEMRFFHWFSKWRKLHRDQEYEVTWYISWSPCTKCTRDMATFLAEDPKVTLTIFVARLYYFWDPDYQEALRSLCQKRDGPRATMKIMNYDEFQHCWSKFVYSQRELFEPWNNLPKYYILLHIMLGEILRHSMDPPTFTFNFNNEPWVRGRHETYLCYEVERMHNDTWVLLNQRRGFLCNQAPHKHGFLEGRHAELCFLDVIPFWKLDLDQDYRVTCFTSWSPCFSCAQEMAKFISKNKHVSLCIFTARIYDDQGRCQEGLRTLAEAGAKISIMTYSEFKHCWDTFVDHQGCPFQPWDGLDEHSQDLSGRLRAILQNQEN

Test [11] in a line: Cell Viability qHTS for small molecule stabilizers of the endoplasmic reticulum resident proteome (AID 1508629).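 Also: potency is read from the fitted curve at half-maximal effect; compound exposure about 46 h in total before the viability read.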 Conditions: cell viability counter-screen, 100 nM thapsigargin for final 4 h.
The nature of test [12]: Primary qHTS for small molecule stabilizers of the endoplasmic reticulum resident proteome: Secreted ER Calcium Modulated Protein (SERCaMP) assay (AID 1508630). Also: potency is read from the fitted curve at half-maximal effect. In a few lines:
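GLuc-SERCaMP-expressing SH-SY5Y cells, pretreated 16 h with compound, are challenged with thapsigargin to empty ER calcium stores; after 4 h, coelenterazine is added directly to the medium and luminescence is imaged.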

In test [13] the target is Cytochrome P450 1A2 (Homo sapiens) (UniProt P05177). Put plainly: p450-cyp1a2 (AID 410; calls by dose curve; also: potency is read from the fitted curve at half-maximal effect). In a few lines:
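20nM CYP1A2 with 100uM Luciferin-ME (at Km) in 100mM KPO4; compound preincubated 10 min, NADPH regeneration added, 60 min at room temperature. Luciferin quantified by luminescence after detection reagent; normalized to 57 uM furafylline.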

Test [14] concerns the target Cytochrome P450 2C9 (Homo sapiens) (UniProt P11712). Put plainly: qHTS Assay for Inhibitors and Substrates of Cytochrome P450 2C9 (AID 883). Also: potency is read from the fitted curve at half-maximal effect; nearly all actives have a fitted effect of over 60% in size. In a few lines: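 CYP2C9 deoxyluciferin hydroxylation, 37C, 60 min with NADPH regeneration; 10nM enzyme, 100uM Luciferin-H (KM). Glo detection reagent stopped reaction; luminescence normalized to sulphaphenazole (57uM) full inhibition.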

Cytochrome P450 2C19 (Homo sapiens), sequence (P33261 whole entry, looked up): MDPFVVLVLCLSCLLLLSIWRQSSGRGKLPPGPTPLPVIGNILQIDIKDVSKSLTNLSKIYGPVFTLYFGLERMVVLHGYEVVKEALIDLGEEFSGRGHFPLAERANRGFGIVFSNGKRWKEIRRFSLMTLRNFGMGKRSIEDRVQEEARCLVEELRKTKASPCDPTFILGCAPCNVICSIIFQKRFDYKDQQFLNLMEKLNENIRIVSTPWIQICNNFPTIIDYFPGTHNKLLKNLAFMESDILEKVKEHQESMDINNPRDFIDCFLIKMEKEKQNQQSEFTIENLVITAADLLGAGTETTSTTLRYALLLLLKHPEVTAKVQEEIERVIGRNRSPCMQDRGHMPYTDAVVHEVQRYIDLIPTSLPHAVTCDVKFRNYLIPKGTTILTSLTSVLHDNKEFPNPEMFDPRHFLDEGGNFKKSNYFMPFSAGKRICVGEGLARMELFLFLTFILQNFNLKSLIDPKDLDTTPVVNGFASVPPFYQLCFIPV
Ubiquitin carboxyl-terminal hydrolase 1 (Homo sapiens), sequence (O94782 whole entry, looked up): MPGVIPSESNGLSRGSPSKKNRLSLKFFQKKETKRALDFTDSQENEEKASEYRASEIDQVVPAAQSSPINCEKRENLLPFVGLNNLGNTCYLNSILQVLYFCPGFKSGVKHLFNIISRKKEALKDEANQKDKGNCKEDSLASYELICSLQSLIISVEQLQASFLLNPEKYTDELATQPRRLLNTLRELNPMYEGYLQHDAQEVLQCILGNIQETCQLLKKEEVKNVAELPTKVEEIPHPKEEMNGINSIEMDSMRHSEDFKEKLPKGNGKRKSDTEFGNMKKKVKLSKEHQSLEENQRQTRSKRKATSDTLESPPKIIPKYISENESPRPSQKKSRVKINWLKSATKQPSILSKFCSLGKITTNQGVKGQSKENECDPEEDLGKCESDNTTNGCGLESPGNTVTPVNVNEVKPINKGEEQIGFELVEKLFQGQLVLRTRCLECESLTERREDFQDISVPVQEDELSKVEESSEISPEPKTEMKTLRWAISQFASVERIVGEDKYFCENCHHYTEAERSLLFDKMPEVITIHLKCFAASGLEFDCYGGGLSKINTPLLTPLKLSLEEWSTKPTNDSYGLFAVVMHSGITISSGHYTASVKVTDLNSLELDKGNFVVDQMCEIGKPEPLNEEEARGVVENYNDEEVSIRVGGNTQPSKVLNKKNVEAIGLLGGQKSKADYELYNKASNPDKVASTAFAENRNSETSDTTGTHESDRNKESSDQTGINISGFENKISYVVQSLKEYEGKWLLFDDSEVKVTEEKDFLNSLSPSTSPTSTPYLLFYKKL
Cytochrome P450 1A2 (Homo sapiens), sequence (P05177 whole entry, looked up): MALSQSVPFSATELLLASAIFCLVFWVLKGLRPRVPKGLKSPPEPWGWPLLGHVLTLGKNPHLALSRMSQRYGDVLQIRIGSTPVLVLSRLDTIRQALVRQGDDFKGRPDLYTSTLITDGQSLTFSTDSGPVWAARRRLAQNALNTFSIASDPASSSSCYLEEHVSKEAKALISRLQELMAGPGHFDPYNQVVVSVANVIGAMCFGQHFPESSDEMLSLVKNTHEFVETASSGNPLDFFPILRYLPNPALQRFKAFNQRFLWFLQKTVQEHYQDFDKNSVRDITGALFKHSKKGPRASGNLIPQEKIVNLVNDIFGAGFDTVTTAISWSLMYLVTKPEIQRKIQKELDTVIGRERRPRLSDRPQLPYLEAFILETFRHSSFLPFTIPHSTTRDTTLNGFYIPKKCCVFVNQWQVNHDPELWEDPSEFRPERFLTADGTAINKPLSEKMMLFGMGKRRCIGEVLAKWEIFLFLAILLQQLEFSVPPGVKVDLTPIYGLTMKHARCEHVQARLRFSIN
Cytochrome P450 2C9 (Homo sapiens), sequence (P11712 whole entry, looked up): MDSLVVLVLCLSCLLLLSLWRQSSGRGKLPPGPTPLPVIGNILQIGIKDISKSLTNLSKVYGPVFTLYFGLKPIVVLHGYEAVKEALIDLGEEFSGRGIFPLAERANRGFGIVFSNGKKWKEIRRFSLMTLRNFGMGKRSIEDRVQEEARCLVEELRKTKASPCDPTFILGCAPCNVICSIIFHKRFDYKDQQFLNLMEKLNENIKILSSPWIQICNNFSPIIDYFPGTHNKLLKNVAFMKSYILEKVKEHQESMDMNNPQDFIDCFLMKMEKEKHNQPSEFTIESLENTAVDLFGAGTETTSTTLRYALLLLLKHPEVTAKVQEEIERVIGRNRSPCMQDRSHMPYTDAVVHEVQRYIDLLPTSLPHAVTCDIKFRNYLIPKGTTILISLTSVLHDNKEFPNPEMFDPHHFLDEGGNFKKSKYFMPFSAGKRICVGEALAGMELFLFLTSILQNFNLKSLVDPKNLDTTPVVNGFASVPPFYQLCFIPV

With `N=C(CC(O)COc1ccccc1-c1ccccc1)N1CCCCC1` (configuration not stated), the Potency result in test [1] and in test [2] was “inactive” in each case.

On to `COc1ccc(C2Sc3ccccc3N(CCN(C)C)C(=O)[C@@H]2OC(C)=O)cc1` (some centres not stated), for which the Potency entry in [1] and in [3] was “inactive” each time. For the same compound, the Potency in test [2] is 31.6 µM (active) and inactive.

In the case of `NC(=NC1C2CC3CC(C2)CC1C3)Nc1ccc(I)cc1` (configuration not stated), the Potency in [4] is > 46 µM (inactive); in [5], > 46 µM (inactive); in [7], 0.0398 µM (active); in test [8], 5.01 µM (active); in [3], 31.6 µM (active); in test [11], 12.6 µM (active). Besides, in [12], the Potency entry was “inactive and 4.47 µM (active)”. Further, the Potency entry in test [6], in [9], in [10], in test [1] and in [2] was “inactive” throughout.

Regarding `COc1cc(N)c(Cl)cc1C(=O)N[C@H]1CCN(CCCOc2ccc(F)cc2)C[C@@H]1OC`, the Potency in [13] was 25.1 µM (active); in [4], > 46 µM (inactive); in [5], > 46 µM (inactive); in test [14], 1 µM (active); in test [8], 0.794 µM (active). Also, the Potency result in test [6], in [9], in test [10], in test [1] and in test [3] was “inactive” each time.
